# Measurements from PubChem BioAssay.
# Unmarked numbers belong to inactive results. For part of these data: Entries with a potency or affinity are not part of this list. Active and inactive are the calls of the source. Unless noted, the rule behind the calls is not given here.
# How the values were obtained:
# [1] = antimalarial activity against Dd2 strain (AID 2302;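 active = growth inhibition above 50% at the single 2 µM test dose, taken to imply half-maximal potency below 2 µM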;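 note: 0% = DMSO untreated growth and 100% = chloroquine plus artemisinin killed control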); settings: P. falciparum Dd2 in RBCs, LDH growth readout, 72 h; at 2 µM; hits give high values
# [2] = HepG2 cytotoxicity, primary screen, cytotoxicity control for P. falciparum antimalarial project, cell-based, ATP luminescence (AID 2303;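 active = inhibition above 50%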;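 note: 0% = DMSO wells and 100% = digitonin-killed cells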); settings: HepG2 viability, 24-48 h, at 10 µM, hits give high values
# [3] = target: L-lactate dehydrogenase (Plasmodium falciparum (isolate CDC / Honduras)) (UniProt Q27743); assay: PfLDH activity inhibition – cell lysate, 3D7 strain, counter-screen for P. falciparum growth inhibition project (AID 2304);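 note: 0% = vehicle and 100% = reference inhibitor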; settings: P. falciparum 3D7 crude extract, LDH APAD/NBT absorbance; at 2 µM; hits give high values
# [4] = inhibition of 3D7 malaria parasite growth – strain 3D7 (AID 2306);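 note: 0% = DMSO wells and 100% = chloroquine plus artemisinin control wells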; settings: P. falciparum 3D7 erythrocytic growth, LDH absorbance, 72 h; at 2 µM; hits give high values
# [5] = target: Calcium-dependent protein kinase 1 (Plasmodium falciparum (isolate 3D7)) (UniProt P62344); assay: PfCDPK1 kinase inhibitors, biochemical, TCAMS library (AID 1159585; cut-off not given, nearly all actives have IC50 up to about 0.98 µM;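 note: inhibitors leave more ATP so luminescence rises with inhibition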); settings: recombinant PfCDPK1, Kinase-Glo ATP depletion luminescence
# [6] = target: Plasmodium falciparum protein kinase 6 (PK6, PF3D7_1337100) (UniProt Q8IDW1); assay: PfPK6 kinase inhibitors, biochemical, TCAMS library (AID 1159586); settings: recombinant PfPK6, Kinase-Glo ATP depletion luminescence
# [7] = target: Protein kinase 7 (PK7), Plasmodium falciparum 3D7 (PF3D7_0213400) (UniProt Q7YTF7); assay: inhibition of Plasmodium PK7 catalytic activity – biochemical, TCAMS antimalarial set, Kinase-Glo luminescence (AID 1159587); settings: recombinant PfPK7, Kinase-Glo ATP depletion luminescence
# [8] = target: Calcium-dependent protein kinase 4 (Plasmodium falciparum (isolate 3D7)) (UniProt Q8IBS5); assay: PfCDPK4 kinase inhibitors, biochemical, TCAMS library (AID 1159588; cut-off not given, nearly all actives have IC50 up to about 0.91 µM); settings: recombinant PfCDPK4, Kinase-Glo ATP depletion luminescence
# Sequence of Calcium-dependent protein kinase 4 (Plasmodium falciparum (isolate 3D7)) (Q8IBS5 whole entry, looked up): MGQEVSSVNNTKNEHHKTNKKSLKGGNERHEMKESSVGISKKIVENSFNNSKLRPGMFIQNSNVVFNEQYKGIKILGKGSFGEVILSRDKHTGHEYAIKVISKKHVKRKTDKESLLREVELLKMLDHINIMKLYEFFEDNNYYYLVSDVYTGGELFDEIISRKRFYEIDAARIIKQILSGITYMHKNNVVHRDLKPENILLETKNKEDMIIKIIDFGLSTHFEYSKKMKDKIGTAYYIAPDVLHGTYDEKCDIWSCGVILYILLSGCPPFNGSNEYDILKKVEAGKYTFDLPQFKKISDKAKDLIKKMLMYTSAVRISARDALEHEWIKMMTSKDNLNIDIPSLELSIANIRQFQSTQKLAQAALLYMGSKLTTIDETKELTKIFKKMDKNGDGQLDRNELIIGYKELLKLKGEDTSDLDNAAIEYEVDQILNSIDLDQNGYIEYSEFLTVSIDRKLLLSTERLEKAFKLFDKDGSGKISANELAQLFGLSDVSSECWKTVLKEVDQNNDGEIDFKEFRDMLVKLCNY
# Sequence of Calcium-dependent protein kinase 1 (Plasmodium falciparum (isolate 3D7)) (P62344 whole entry, looked up): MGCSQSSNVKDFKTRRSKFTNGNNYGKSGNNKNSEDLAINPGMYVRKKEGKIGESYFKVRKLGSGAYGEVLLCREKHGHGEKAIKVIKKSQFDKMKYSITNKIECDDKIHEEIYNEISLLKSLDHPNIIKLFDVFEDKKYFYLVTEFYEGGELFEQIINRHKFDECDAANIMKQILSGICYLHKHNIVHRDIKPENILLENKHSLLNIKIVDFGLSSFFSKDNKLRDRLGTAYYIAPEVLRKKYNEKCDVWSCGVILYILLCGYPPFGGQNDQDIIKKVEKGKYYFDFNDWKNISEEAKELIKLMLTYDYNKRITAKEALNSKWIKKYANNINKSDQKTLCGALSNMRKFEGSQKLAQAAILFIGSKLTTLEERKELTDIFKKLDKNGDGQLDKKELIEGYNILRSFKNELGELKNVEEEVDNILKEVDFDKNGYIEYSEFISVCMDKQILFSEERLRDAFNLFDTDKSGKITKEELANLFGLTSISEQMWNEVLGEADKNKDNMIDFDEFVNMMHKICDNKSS
# Sequence of Plasmodium falciparum protein kinase 6 (PK6, PF3D7_1337100) (Q8IDW1 1-305): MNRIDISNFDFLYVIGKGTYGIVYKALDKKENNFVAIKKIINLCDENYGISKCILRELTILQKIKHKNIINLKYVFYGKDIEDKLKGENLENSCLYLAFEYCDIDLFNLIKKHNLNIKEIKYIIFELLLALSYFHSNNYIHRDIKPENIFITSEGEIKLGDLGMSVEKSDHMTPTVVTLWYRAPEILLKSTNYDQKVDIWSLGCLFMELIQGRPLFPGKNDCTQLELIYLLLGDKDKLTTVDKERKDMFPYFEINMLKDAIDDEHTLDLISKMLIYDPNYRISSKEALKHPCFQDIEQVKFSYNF
# Sequence of Protein kinase 7 (PK7), Plasmodium falciparum 3D7 (PF3D7_0213400) (Q7YTF7 1-343): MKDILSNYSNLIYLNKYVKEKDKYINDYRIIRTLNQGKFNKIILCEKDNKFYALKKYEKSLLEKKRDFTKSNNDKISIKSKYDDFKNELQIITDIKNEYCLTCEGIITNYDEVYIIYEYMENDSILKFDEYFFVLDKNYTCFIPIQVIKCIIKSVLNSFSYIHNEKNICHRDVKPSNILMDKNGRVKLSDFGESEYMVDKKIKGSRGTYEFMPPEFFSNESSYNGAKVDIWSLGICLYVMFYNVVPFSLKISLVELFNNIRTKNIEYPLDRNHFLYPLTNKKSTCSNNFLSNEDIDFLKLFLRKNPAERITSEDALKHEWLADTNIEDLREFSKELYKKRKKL
# Sequence of L-lactate dehydrogenase (Plasmodium falciparum (isolate CDC / Honduras)) (Q27743 whole entry, looked up): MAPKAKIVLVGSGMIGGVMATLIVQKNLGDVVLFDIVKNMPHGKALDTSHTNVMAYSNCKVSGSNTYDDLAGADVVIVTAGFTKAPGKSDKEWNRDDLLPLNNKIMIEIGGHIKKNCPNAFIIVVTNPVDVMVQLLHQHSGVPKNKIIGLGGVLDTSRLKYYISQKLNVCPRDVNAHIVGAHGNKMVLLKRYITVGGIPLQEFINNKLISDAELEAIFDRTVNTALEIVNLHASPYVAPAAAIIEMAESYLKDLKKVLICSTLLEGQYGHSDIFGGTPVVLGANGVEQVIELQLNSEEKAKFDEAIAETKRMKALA
SMILES,growth inhibition [1],inhibition [2],inhibition [3] [%],growth inhibition [4],outcome [5],outcome [6],outcome [7],outcome [8]
Cn1cnc(CCNC(=O)c2ccc(-c3cccc(-c4nc5ccccc5[nH]4)c3)cc2)c1,14%,1%,2,93% (active),inactive,inactive,inactive,inactive
NC(N)=Nc1cccc(NC(=O)Nc2cccc(N=C(N)N)c2)c1,71% (active),-7%,7,87% (active),inactive,inactive,inactive,inactive
Cc1cc(NC(=O)c2coc3cc(F)c(N4C[C@@H](C)N(C)[C@@H](C)C4)cc23)cnc1-c1ccc(C#N)cc1,71% (active),35%,-3,99% (active),inactive,inactive,inactive,inactive
O=C(Nc1ccc(Cl)c(Cl)c1)C1CCC(=O)N1[C@@H](Cc1ccccc1)C(=O)NCCc1ccc(Cl)cc1 (some centres not stated),-9%,3%,0,95% (active),inactive,inactive,inactive,inactive
COC(=O)Nc1cc(C(F)(F)F)ccc1N1CCC(CNS(=O)(=O)c2ccc(OC)cc2)CC1,95% (active),13%,0,99% (active),inactive,inactive,inactive,inactive
COc1ccc(CNCc2ccsc2)cc1-c1ccc(OC)c(S(=O)(=O)NCCN2CCCC2)c1,62% (active),18%,0,97% (active),inactive,inactive,inactive,inactive
Cc1cc(C)c(NC(=O)NC2CCN(CCCCCNC(=O)/C=C/c3ccc(Cl)c(Cl)c3)C2)c(C)c1 (configuration not stated),48%,23%,1,99% (active),inactive,inactive,inactive,inactive
COc1cc2nc(N3CCC(CNC(=O)c4cc5ccccc5s4)CC3)nc(N)c2cc1OC,101% (active),8%,2,101% (active),inactive,inactive,inactive,inactive
CN(CCNCc1ccc(-c2cccc(-c3nc4ccccc4[nH]3)c2)cc1)S(C)(=O)=O,29%,9%,-2,101% (active),inactive,inactive,inactive,inactive
CCc1ccccc1OCCCON1C(N)=NC(N)=NC1(C)C,97% (active),77% (active),-2,95% (active),inactive,inactive,inactive,inactive
Nc1nccc2ccc(-c3cccc4ncccc34)cc12,94% (active),40%,-1,98% (active),inactive,inactive,inactive,inactive
COc1ccc(CNc2ncnc3c2[nH]c2ccc(F)cc23)cc1,71% (active),38%,-3,93% (active),inactive,inactive,inactive,inactive
CN(C)c1ccc2c(c1)Sc1cc(N(C)C)ccc1N2C(=O)CCCC(=O)O,81% (active),-4%,-6,96% (active),inactive,inactive,inactive,inactive
COc1ccc(-c2nc3cccnc3n2CC(=O)Nc2c(C)cc(C)cc2C)c(OC)c1,21%,77% (active),1,91% (active),inactive,inactive,inactive,inactive
O=S1c2ccccc2Sc2ccccc21,-1%,48%,6,99% (active),inactive,inactive,inactive,inactive
CCC(CC)C(CC(=O)NC(C)(C)CCc1ccccc1OC)Nc1ccc(C#N)c2ccccc12 (configuration not stated),91% (active),9%,-1,93% (active),inactive,inactive,inactive,inactive
COc1ccc(Nc2nccc(N3CCC(NC(=O)C(C)c4ccc(Cl)cc4)C3)n2)cc1 (configuration not stated),97% (active),35%,-4,85% (active),inactive,inactive,inactive,inactive
CCOc1cc(C2C(C(=O)OC(C)C)=C(C)NC3=C2C(=O)CC(c2ccc(Cl)cc2)C3)ccc1OC(C)=O (configuration not stated),20%,16%,-3,90% (active),inactive,inactive,inactive,inactive
O=C(c1ccc(O)c(-c2cc(Cl)cc(Cl)c2)c1)N(CCO)CCO,62% (active),1%,-9,94% (active),inactive,inactive,inactive,inactive
CCCCCCN1CCC(NCc2cccc(C(F)(F)F)c2)CC1,82% (active),18%,-6,103% (active),inactive,inactive,inactive,inactive

SMILES,growth inhibition [1],inhibition [2],inhibition [3] [%],growth inhibition [4],outcome [5],outcome [6],outcome [7],outcome [8]
Cc1ccc(NC(=O)c2ccc(-c3cc4cc(Cl)c(Cl)cc4[nH]3)cc2)cc1OCCN1CCCC1,90% (active),7%,-6,101% (active),inactive,inactive,inactive,inactive
CNCc1cccc2[nH]c(-c3csc(Cc4cc(Cl)ccc4OCC(C)C)n3)nc12,33%,9%,-4,100% (active),inactive,inactive,inactive,inactive
CN(C)CCOc1ccc2[nH]c(-c3cccc(OCc4ccccc4)c3)nc2c1C#N,86% (active),48%,-5,100% (active),inactive,inactive,inactive,inactive
NC(=O)C1Cc2ccccc2CN1CC(=O)Nc1ccccc1Sc1ccccc1 (configuration not stated),99% (active),5%,3,100% (active),inactive,inactive,inactive,inactive
CC(C)C[C@@H]1C(=O)N[C@H](C2Cc3ccccc3C2)C(=O)N1[C@@H](C(=O)O)c1ccc(F)cc1F,-2%,10%,-1,98% (active),inactive,inactive,inactive,inactive
COc1ccc2cc(-c3nc(-c4c(Cl)cccc4Cl)[nH]c3-c3ccnc(NCCCN4CCN(C)CC4)c3)ccc2c1,80% (active),10%,-5,98% (active),inactive,inactive,inactive,inactive
O=C(Nc1cccc(-c2nn3ncccc3c2-c2ccnc(Nc3ccc(N4CCOCC4)cc3)n2)c1)c1c(F)cccc1F,75% (active),75% (active),7,101% (active),inactive,inactive,inactive,inactive
COc1cccc2cc(C(=O)N[C@@H](CC(C)C)C(=O)NC(/C=N/NC(=O)c3ccccc3)CCc3ccccc3)oc12 (some centres not stated),73% (active),8%,-3,88% (active),inactive,inactive,inactive,inactive
O=C(NCc1ccccc1)c1ncn(CCCN2CCC(N3CCCC3)CC2)c1-c1ccc(Cl)c(Cl)c1,36%,8%,3,89% (active),inactive,inactive,inactive,inactive
O=C(NCC(CCCN1CCC(c2c[nH]c3ccccc23)CC1)c1ccccc1)Nc1ccc(Cl)c(Cl)c1 (configuration not stated),64% (active),38%,1,101% (active),inactive,inactive,inactive,inactive
Cc1ccn2cc(-c3ccc(NC(=O)c4ccc(Br)o4)cc3)nc2c1,41%,100% (active),-3,98% (active),inactive,inactive,inactive,inactive
CC(C)Nc1cc(C(=O)N[C@@H](Cc2ccccc2)[C@H](O)CNC(C)(C)c2cccc(C(F)(F)F)c2)cc(N2CCCCS2(=O)=O)c1,98% (active),9%,2,98% (active),inactive,inactive,inactive,inactive
CC(=O)Nc1ccc(S(=O)(=O)Nc2c(C)cc(Cc3cnc(N)nc3N)cc2C)cc1,-1%,6%,5,94% (active),inactive,inactive,inactive,inactive
Nc1c2ccccc2nc2cc([N+](=O)[O-])ccc12,26%,92% (active),-1,98% (active),inactive,inactive,inactive,inactive
c1ncc(CCNc2nc(Nc3ccc4c(c3)OCO4)nc(NC3CCCC3)n2)[nH]1,-3%,-1%,-2,80% (active),inactive,inactive,inactive,inactive
Cc1ccccc1C1CCN(C2CCC(NC(=O)/C=C/c3ccc(F)cc3)CC2)CC1 (configuration not stated),30%,61% (active),-2,87% (active),inactive,inactive,inactive,inactive
CN1C(C)(C)CC(NC(=O)c2ccc(-c3cc4cc(Cl)c(Cl)cc4[nH]3)o2)CC1(C)C,43%,21%,-4,101% (active),inactive,inactive,inactive,inactive
O=C(Nc1ccc(F)cc1)NC1CCN(CCCCCNC(=O)[C@@H]2C[C@H]2c2ccc(Cl)c(Cl)c2)CC1,20%,46%,-2,101% (active),inactive,inactive,inactive,inactive
FC(F)(F)c1cccc(CNCC2CCN(CC3CCCCC3)CC2)c1,24%,21%,3,101% (active),inactive,inactive,inactive,inactive
